# Laboratory results: PubChem BioAssay (NCI)
# About 83,000 compounds went through this panel and 20% of them were active in at least one assay; those are over-represented in the sample as a whole.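 Each cell line was grown in a 96-well plate and treated with one concentration of compound for 48 hours. Values below 10 were considered active.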 Activity calls are given as the source filed them.
# Tested on: MDA-MB-231 breast
# Test: NCI-60 one-dose screen, 48 h (100 = growth as untreated, 0 = no growth, -100 = all killed)
# Settings: 10 µM unless noted
row,SMILES,growth
1,CCCCC1COc2cccc3c(SCC(=O)N(C)c4cccc(Cl)c4)cc[n+]1c23 (stereo unspecified),101% (inactive)
2,COc1ccc(-c2c(N)n[nH]c2-c2ccccc2O)cc1OC,78.7% (inactive)
3,CCOC(=O)c1sc(-c2ccc(OS(=O)(=O)c3ccc(C(C)(C)C)cc3)c(C=O)c2)nc1C,53.7% (inactive)
4,Cc1nc(Nc2ccc(NC(=S)Nc3ccccc3)cc2)nc2nc(Nc3ccc(S(=O)(=O)O)cc3)[nH]c(=O)c12,94.4% (inactive)
5,COc1ccc(/C=C2\COc3ccc(O)cc3C2=O)c(OC)c1,60.9% (inactive)
6,COc1ccc(/C(C)=C(\c2ccc(Cl)cc2)c2ccc(OCCCN(C)C)cc2)cc1F,73.7% (inactive)
7,Cc1nc(Nc2ccc(NC(=S)Nc3ccccc3)cc2)c2ccccc2n1,97.6% (inactive)
8,C=C1C(=O)O[C@H]2[C@H]1CC/C(COC(=O)/C=C\C(=O)NCc1ccc(Cn3c(=O)sn(-c4ccc(OC)cc4)c3=O)cc1)=C\CC[C@@]1(C)O[C@@H]21,-89.6% (active)
9,CN(C)CCn1cc(-c2ccc3c(Nc4ccc(CC(=O)Nc5cccc(F)c5)cc4)ncnc3c2)cn1,-85.7% [30 µM] (active)
10,COc1cc(/C=C/c2nc(Nc3ccc(S(=O)(=O)Nc4cc(C)on4)cc3)c3ccccc3n2)ccc1O,62.8% (inactive)
11,COc1ccc(/C(C)=C(\c2ccc(Cl)cc2)c2ccc(OCCN3CCCC3)cc2)cc1F,36.7% (inactive)
12,Cc1nc(Nc2ccc(S(=O)(=O)Nc3cc(C)on3)cc2)c2ccccc2n1,108% (inactive)
13,COc1ccc(OC)c(/C=C2\COc3ccc(O)cc3C2=O)c1,98.3% (inactive)
14,CCN(CC)CCOc1ccc(/C(=C(\C)c2ccc(F)c(OC)c2)c2ccc(Cl)cc2)cc1,27.9% (inactive)
15,O[C@H]1CO[C@H]2[C@@H]1OC[C@@H]2Oc1ccc(Nc2ccnc(Nc3ccc(O[C@H]4CO[C@H]5[C@@H]4OC[C@@H]5O)c(Cl)c3)n2)cc1Cl,21.8% (inactive)
16,CC(=O)Nc1ccc(-c2cc3c(NCc4ccc(F)cc4)ncnc3s2)cc1,83% (inactive)

row,SMILES,growth
1,C/C(Cc1ccc(Cl)cc1)=C(/c1ccc(Cl)cc1)c1ccc(OCCN(C)C)cc1,74.1% (inactive)
2,C=C1C(=O)O[C@H]2[C@H]1CC/C(COC(=O)/C=C\C(=O)NCc1ccc(Cn3c(=O)sn(CCCC)c3=O)cc1)=C\CC[C@@]1(C)O[C@@H]21,-84.4% (active)
3,Cc1nc(Nc2cccc(NC(=O)Nc3ccc(Cl)cc3)c2)c2ccccc2n1,86.4% (inactive)
4,COc1ccc(/C=C2\COc3ccc(O)c(O)c3C2=O)c(OC)c1,56.6% (inactive)
5,CCN(CC)CCOc1ccc(/C(=C(\C)c2ccc(OC)c(F)c2)c2ccc(Cl)cc2)cc1,87.6% (inactive)
6,C=C1C(=O)O[C@H]2[C@H]1CC/C(COC(=O)/C=C\C(=O)NCc1ccc(Cn3c(=O)sn(-c4ccc(C#N)cc4)c3=O)cc1)=C\CC[C@@]1(C)O[C@@H]21,-86% (active)
7,CN(C)CCN1C(=O)c2cccc3c(-c4ccc(-c5nc6c7ccccc7c7ccccc7c6[nH]5)cc4)ccc(c23)C1=O,89.1% (inactive)
8,c1ccc([P+](CCCc2n(Cc3ccc4ccccc4c3)c3ccccc3[n+]2Cc2ccc3ccccc3c2)(c2ccccc2)c2ccccc2)cc1,51% (inactive)
9,CCCCS(=O)(=O)Oc1ccc(-c2nc(C)c(C(=O)OCC)s2)cc1C=O,76.7% (inactive)
10,CCCCN(Cc1ccc(C(=O)NO)cc1)C(=O)Nc1ccc(OCCCCCCCCCn2cc(CCCCC(=O)N[C@H](C(=O)N3C[C@H](O)C[C@H]3C(=O)NCc3ccc(-c4scnc4C)cc3)C(C)(C)C)nn2)cc1,59.6% (inactive)
11,COc1ccc(/C(C)=C(\c2ccc(Cl)cc2)c2ccc(OCCN3CCCCCC3)cc2)cc1F,55.1% (inactive)
12,C=C1C(=O)O[C@H]2[C@H]1CC/C(COC(=O)/C=C\C(=O)NCc1ccc(Cn3c(=O)sn(-c4ccc(Cl)cc4)c3=O)cc1)=C\CC[C@@]1(C)O[C@@H]21,-86.1% (active)
13,O[C@H]1CO[C@H]2[C@@H]1OC[C@@H]2Oc1ccc(Nc2nc(Nc3ccc(F)c(Cl)c3)ncc2F)cc1Cl,95.4% (inactive)
14,O=C(CCc1nc(-c2cccc(Cl)c2)no1)Nc1ccccn1,95.6% (inactive)
15,COc1ccc(Cn2cnc3cc(C(=O)Nc4cccc5ccccc45)ccc32)c(OC)c1,4.77% [30 µM] (active)
